mTORC1 inh = reduces mTORC1 signaling in Tsc2 and p53 null MEF cells; Potency, µM (titrated, usually from 38.3 µM), for the others: at the highest dose activity change, negative = inhibition, most hits filed as inhibitors; 0.78% of 44,000 active; Tsc2-/- p53-/- MEF, phospho-rpS6 immunofluorescence/PI, 24 h; AID 493208;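 note: plate controls were DMSO for no effect and rapamycin for full effect; nearly all actives have a fitted effect of over 50% in size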
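Cell-based qHTS: Tsc2-/- p53-/- MEF, 24 h cpd, 37 °C; fix/perm, anti-phospho-S6 Alexa-488 + PI; Acumen 488 nm scan; pS6/PI ratio, % positive cells; rapamycin 7.5 nM = inhibition ref; PI count = viability.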
p53null 32C tox = p53 null cell cytotoxicity, permissive temperature. H1299-neo p53 null cells, ATP luminescence, 24 h, 32C. Potency, µM (series often up to 46.1 µM), for inactives: top-dose activity change, negative = cytotoxicity, actives largely listed as cytotoxic. 0.62% of 55,000 active;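 note: 0% = DMSO only and -100% = full killing by 100 µM tamoxifen; nearly all actives have a fitted effect of over 55% in size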
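Overnight 37C seeding (600 cells/well) of H1299-neo preceded a 24 hr, 32C exposure to compounds up to 46 uM. ATP levels, read by luminescence after 20 min at RT, indicated surviving cells.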
PMP22 txn prim = modulates PMP22 transcription in S16 Schwann cells; S16 Pmp22-F2sN Schwann cells, FLuc/NLuc coincidence luminescence, 24 h; Potency, µM (series often up to 57.5 µM), without a hit: at the top dose activity change, negative = inhibition, most hits filed as inhibitors; 2% of 43,000 active; AID 1508649; active = clear falling dose curves in both reporters; inconclusive = both reporters move, but less clearly or upward; inactive = either reporter flat; the % is the NLuc reporter signal
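Luminescent read-out of sequential FLuc and NLuc signals from a reporter embedded in the Pmp22 3' UTR of S16 Schwann cells, taken after 24 h compound exposure at 37C; compounds reducing both signals score as inhibitors of expression.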
S16 F2sN tox = cytotoxicity in S16 Pmp22-F2sN Schwann cells. S16 Pmp22-F2sN Schwann cells viability, CellTiter-Glo, 24 h. Potency, µM (titrated, usually from 57.5 µM), for the others: at the top dose activity change, negative = cytotoxicity, actives largely listed as cytotoxic. 0.48% of 43,000 active. AID 1508642; note: nearly all actives have a fitted effect of over 65% in size
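S16 Pmp22-F2sN Schwann cells (500-1,000/well) in phenol-red-free DMEM with 10% FBS received 23 nL compound by pin tool for 24 h at 37 °C. Viability was then read as CellTiter-Glo luminescence after 15 min at room temperature.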
p53null 39C kill = p53 null cell cytotoxicity, nonpermissive temperature. 0.97% of 55,000 active. H1299 p53-null (neo) cells, 39C, ATPlite viability, 24 h. Potency, µM (titrated, usually from 46.1 µM), for the others: at the top dose activity, negative = cell killing, hits mostly cytotoxic. AID 904;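 note: 0% = DMSO only and -100% = full killing by 100 µM tamoxifen; nearly all actives have a fitted effect of over 50% in size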
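Concentration-response (up to 46 uM) was run for 24 h at the nonpermissive 39C on H1299-p53A138V or H1299-neo cells. ATP content was measured with ATPlite luminescence. AC50 values were Hill-modeled after normalizing between DMSO and 100 uM tamoxifen killing.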
Starred values were filed as active, the others as inactive; u = inconclusive; x = no result shown; [ ] = dose if it differs, or a comment. Shown are actives, neighbours in structure and some others; about 3.2% of the full set was active somewhere. Unless noted, calls come from the whole dose curve; as a rule, active = well fitted curve in the direction sought with a large enough effect; inconclusive = small, poorly fitted or top-dose-only effect, or another doubt; inactive = no such curve, though single readings can be large; an effect the other way counts as inactive or inconclusive. Unless noted, % is set by controls: 0 for no effect and ±100 for the full control effect; potency is the fitted concentration of half-maximal effect.

SMILES	mTORC1 inh	p53null 32C tox	PMP22 txn prim	S16 F2sN tox	p53null 39C kill
CC(=O)c1c(C)oc2ccc(N(C(=O)Oc3ccccc3)S(=O)(=O)c3ccccc3)cc12	17.4%	7.0%	u	-7.9%	16.2%
Cc1ccc(CSCCC(=O)N2CCN(c3ccc(F)cc3)CC2)cc1	-26.4%	-1.3%	-22.0%	7.6%	6.0%
CCCCNC(=O)c1cc(-c2ccc(OC)cc2)nc2n[nH]c(-c3cccc([N+](=O)[O-])c3)c12	-5.4%	0.7%	u	15.8µM*	14.9%
Cc1ccc(CNC(=O)C(=O)NCC(c2ccco2)S(=O)(=O)c2cccs2)cc1 (stereo unspecified)	0.0%	-11.6%	4.1%	6.7%	6.5%
COc1ccc(-c2cc(C(F)(F)F)nc(SCCC(=O)Nc3cc(C)ccc3O)n2)cc1	-14.6%	-2.5%	u	11.9%	11.2µM*
CN1CCN(C(CNC(=O)C(=O)Nc2cccc(Cl)c2)c2ccc3c(c2)OCO3)CC1 (stereo unspecified)	16.5µM*	11.7%	u	u	32.1%
Cc1cccc(-c2nnn3c2nc(NCCc2ccc(S(N)(=O)=O)cc2)c2ccccc23)c1	-1.5%	u	-31.3%	15.1%	-23.2%
COc1ccc(-c2cc(C(F)(F)F)nc(SCCC(=O)Nc3ccccc3F)n2)cc1	0.6%	-5.3%	-12.8%	-4.3%	-19.4%
COc1ccc(-c2nc3ccccc3o2)cc1NC(=O)C(C)Oc1ccc(Cl)cc1Cl (stereo unspecified)	-16.9%	1.3%[9.22 µM]	13.5µM*	0.3%	-18.3%
CCC1CCCCN1S(=O)(=O)c1ccc(NC(=O)c2cc(=O)c3c(C)cc(C)cc3o2)cc1 (stereo unspecified)	2.3%	-3.0%	-1.0%	1.9%	-3.6%
CC(C)NC(=O)c1cc2c(s1)CCCC2	x	u	x	x	10µM*
O=C(NCc1ccccc1)c1nc(S(=O)(=O)Cc2ccccc2)ncc1Cl	16.5µM*	-14.4%	6.48µM*	8.91µM*	86.5%
Cc1ccc(S(=O)(=O)C(CNC(=O)C(=O)NCCc2ccc(Cl)cc2)c2ccco2)cc1 (stereo unspecified)	-0.5%	1.2%	-56.7%	-28.6%	-11.9%
COc1ccc(N(Cc2ccccc2)C(=O)c2nc(S(C)(=O)=O)ncc2Cl)cc1	2.07µM*	12.6µM*	1.78µM*	4.47µM*	11.2µM*
O=C(CC(Nc1ccc(Cl)cc1)C(=O)O)c1ccccc1 (stereo unspecified)	x	u	x	x	14.1µM*
Cc1cccc(Cn2c(=O)n(CC3CCC(C(=O)N4CCOCC4)CC3)c(=O)c3sccc32)c1 (stereo unspecified)	-0.8%	5.7%	u	u	-5.4%
CCOc1ccc(NC(=O)Cn2c(=O)n(-c3ccccc3)c(=O)c3ccc(C(=O)NCc4ccc5c(c4)OCO5)cc32)cc1	-10.6%	-10.5%	u	-18.5%	15.8µM*
COc1cc(-c2nc3ncccn3c2Nc2ccc(C)cc2C)ccc1O	14.7µM*	16.5%	5.1%	u	-16.3%
CCCOc1ccc(NC(=O)CC2C(=O)N(c3ccc(C)cc3)C(=O)N2C(C)C)cc1 (stereo unspecified)	-3.5%	4.7%	x	x	-16.3%
Cc1nn(Cc2ccc(Cl)cc2Cl)c(C)c1NC(=O)CCl	x	5.1%	x	x	12.6µM*
Clc1ccc(-c2nnn3c2nc(NCc2ccc4c(c2)OCO4)c2ccccc23)cc1	-7.2%	-0.2%	u	9.1%	-13.2%
Cc1cc(N2CCN(C)CC2)nc2ccc(NC(=O)Nc3cccc(Cl)c3)cc12	u	0.8%	u	25.1µM*	u
CCOc1ccccc1C1CC(=O)NC(C)=C1C(=O)OCc1ccc(C)cc1 (stereo unspecified)	-16.4%	57.3%	-17.7%	16.6%	-29.7%
O=C(NCCN1CCCCC1)c1ccc(Cn2c(SCc3ccc(F)cc3)nc3cccnc32)cc1	-9.7%	15.8µM*	-6.0%	u	u
COc1ccc(N2CCN(C(=O)C(C)n3nc(C)c4sc5ccccc5c4c3=O)CC2)cc1 (stereo unspecified)	1.31µM*	-20.3%	u	11.7%	12.6µM*
SMILES	mTORC1 inh	p53null 32C tox	PMP22 txn prim	S16 F2sN tox	p53null 39C kill
CCCNC(=O)CCSc1nc(-c2ccc3c(c2)OCO3)cc(C(F)(F)F)n1	-6.6%	1.1%	u	13.7%	-2.9%
COc1ccc(C)cc1NC(=O)CCNS(=O)(=O)c1cccc2nonc12	20.7µM*	-5.5%	-1.1%	12.0%	9.7%
CCSc1ncc(Cl)c(C(=O)Nc2sc3c(c2C(=O)NCCCOC)CCCC3)n1	0.0%	2.1%	4.4%	-5.2%	6.2%
CC(=O)N1c2ccc(S(=O)(=O)NCC3CCC(C(=O)Nc4ccc(F)cc4)CC3)cc2CC1C (stereo unspecified)	-8.0%	16.4%	u	14.1µM*	14.6%
CCOc1ccc(-c2cn3c(n2)sc2cc(C(=O)NCCCN4CCCCC4)ccc23)cc1	2.5%	-6.1%	14.2µM*	7.08µM*	-0.9%
CCN(CC)CCCNc1sc(S(=O)(=O)c2ccccc2)nc1S(=O)(=O)c1ccc(Cl)cc1	9.27µM*	2.5%	u	u	u
O=C(N/N=C\c1cc(Cl)ccc1O)c1ccc(S(=O)(=O)N2CCCCC2)cc1	x	7.08µM*	x	x	x
O=C(Cn1c(=O)n(Cc2ccccc2)c(=O)c2sc3ccccc3c21)Nc1ccccc1	-12.5%	u	u	-13.4%	-16.3%
Cc1ccc(C)c(N2CCN(CCCNC(=O)c3cnn(-c4ccc(F)cc4)c3C3CCN(C(=O)OC(C)(C)C)CC3)CC2)c1	u	22.1%	u	u	25.1µM*
CCCN1CCN(CCCNC(=O)c2ccc3c(c2)sc2nc(-c4ccc(OCC)cc4)cn23)CC1	u	u	u	u	25.1µM*
COc1ccc(CSc2nc3ncccc3[nH]2)cc1	2.9%	11.2µM*	17.6%	-2.4%	11.2µM*
CCC(C)S(=O)(=O)c1oc(-c2ccc(F)cc2)nc1S(=O)(=O)c1ccc(F)cc1 (stereo unspecified)	0.826µM*	25.1µM*	2.53µM*	6.31µM*	-17.5%
COC(=O)c1ccc(Nc2nc(-c3ccccc3Cl)nc3ccccc23)cc1	4.4%	7.9%	u	19.4%	u
CCN(CCN(C)C)C(=O)C1CCN(S(=O)(=O)c2c(C)noc2/C=C/c2ccccc2F)CC1	18.5µM*	9.5%	u	u	u
COc1ccccc1C(=O)Nc1ccc(S(=O)(=O)Nc2nc(C)cc(C)n2)cc1	-2.2%	1.3%	67.2%	4.0%	-0.8%
CCc1ccc(-n2nc(CO)c(C(=O)NC)n2)cc1	3.7%	u	-0.8%	0.2%	20µM*
O=C(COc1ccc(F)cc1)NCCc1nc2ccccc2[nH]1	-12.4%	14.1%	-5.4%	-0.5%	-11.5%
CC(C)Nc1ncnc2c1cnn2-c1ccccc1	x	11.2µM*	x	x	u
O=C(CCSCc1cccc(Cl)c1)NCc1ccc(F)cc1Cl	5.8%	7.1%	-7.2%	1.2%	-0.4%
COc1ccc(CNC(=O)c2cc(-c3ccc(OC)c(OC)c3)nc3n[nH]c(-c4ccc(C)cc4)c23)cc1	14.7µM*	-12.0%	u	-12.6%	-1.7%
